Screening results: PubChem, several laboratories
PERK inhibitor = blocks human PERK kinase; inhibition, % at 5.6 µM; CHO PERK-DD fusion, SEAP luminescence translation reporter; AID 1416; 220,000 tested, 0.17% active; Q9NZJ5;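 active means inhibition above the mean inhibition of all tested compounds plus 3 SD, set separately per screening campaign, cut at about 2.9% in these data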;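 further: PERK kinase domain activated by AP20187 dimerizer at 100 nM; 0% = DMSO with dimerizer and 100% = rapamycin at 8.4 µM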
eIF4E 4G PPI = blocks eIF4E binding to eIF4G; inhibition, % at 21.7 µM; TR-FRET eIF4E-eIF4GI(517-606) binding, 2 h; 220,000 tested, 0.37% active; P63073+Q04637;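 active means inhibition above about 30%, limit read from the data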;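 further: 0% = full FRET control wells and 100% = background wells lacking eIF4GI fragment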
MLLE-PAM2 inh = blocks PAM2 peptide binding to the PABP1 MLLE domain; 360,000 tested, 0.36% active; GST-MLLE / FITC-PAM2 fluorescence polarization; inhibition, % at 20 µM; in the data active means inhibition above about 35%, passing the limit was not always enough;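 further: plate controls were DMSO wells with GST-MLLE for no effect and wells lacking GST-MLLE protein for full effect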
PABP FP inh = blocks human PABP binding to poly(A) RNA. P11940. fluorescence polarization. inhibition, % at 35 µM. 290,000 tested, 1% active. AID 2014;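 further: calls also rest on retests at 20 µM and on dose response follow-up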
eIF4H inh = inhibitors of RNA binding by human eIF4H. Q15056. AID 2012. 290,000 tested, 0.94% active. inhibition, % at 35 µM. eIF4H fluorescence polarization binding assay;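 further: calls also rest on retests at 20 µM and on dose response follow-up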
Starred values were filed as active, the others as inactive; u = inconclusive; x = no result shown; + = active, no number; [ ] = remark or other dose. Rows were chosen to be rich in hits. Some 1.6% of all compounds tested hit in one or more screens of this group. Unless noted, how the calls were made is not given here.

SMILES	PERK inhibitor	eIF4E 4G PPI	MLLE-PAM2 inh	PABP FP inh	eIF4H inh
CNC(=O)CN(c1ccc(OC)cc1)S(=O)(=O)c1ccc(F)cc1	0.6	-6.2	-0.1	-3.4	-0.4
O=C(O)Cc1n[nH]c(=O)c2ccccc12	0.3	4.2	1.6	64.9	1.1*
O=C1/C(=C\c2ccc(O)cc2)SC(=S)N1c1cccnc1	1.3	11.9	-31.7	-13.4	-20.4
CCOc1cc(/C=N/NC(=O)CSc2nncn2C)ccc1OC(=O)c1ccc(Cl)cc1	0.0	-5.2	2.5	9.4	-5.8
O=S(=O)(Nc1cccnc1Cl)c1ccc(F)cc1	x	x	-4.0	-0.6	-6.6
Cc1ccc2c(c1)nnn2C1CCN(S(=O)(=O)c2ccc3ccccc3c2)CC1	-0.6	0.4	6.4	-17.2	-8.7
O=C(Nc1ccc(N2CCN(C(=O)c3ccco3)CC2)cc1)C(c1ccccc1)c1ccccc1	-1.0	-6.1	6.3	-4.6	-4.3
COc1ccc(C(N)CCc2ccc(C)o2)cc1 (stereo unspecified)	-0.7	-2.7	-34.5	37.6*	87.1
N#Cc1ccsc1NC(=O)CN1C(=O)NC2(CCCCC2)C1=O	x	x	-29.6	44.2*	68.4
N#CC1=C2SCN(c3ccccc3)CN2C(=O)CC1c1cccs1 (stereo unspecified)	0.3	-5.2	-40.9	75.6*	23.0*
OCC1(CCOc2ccccc2)CCN(Cc2cc(Cl)ccc2O)CC1	x	x	-17.8	1.6	-1.4
CN(C)S(=O)(=O)c1ccc(C(=O)OCC(=O)NCc2ccco2)cc1	0.3	8.1	-15.1	u	69.2*
Cn1c(=O)oc2cc(S(=O)(=O)Nc3ccc(C(=O)O)cc3)ccc21	x	x	-14.0	x	x
COC(=O)c1c(NC(=O)Nc2ccc(Cl)cc2)sc(C)c1C	0.1	-15.3	-4.4	-2.6	-4.3
Cc1cc(C)c(NC(=O)C2CCCN2CCOC(=O)c2cccc([N+](=O)[O-])c2)c(C)c1 (stereo unspecified)	0.2	-1.5	9.7	66.6*	+
Oc1ccc(-c2[nH]ncc2-c2cccc3cccnc23)c(O)c1	-1.4	92.2*	-0.9	4.2	-4.5
CCOc1cc(C2C3=C(CCCC3=O)N(CC(=O)O)C3=C2C(=O)CCC3)ccc1OC	x	x	60.1*	7.3	5.8
CC(C)(O)C1Cc2cc(/C=C/C(=O)O)c(O)cc2O1 (stereo unspecified)	1.4	61.9*	16.3	33.0	13.8
COc1ccc(CCNC(=O)Cn2cnc3c(cnn3-c3ccccc3Cl)c2=O)cc1OC	-1.0	30.6*[fluorescence artefact?]	3.8	-0.1	-6.0
Nc1cc(N)cc(-c2nc3ccccc3o2)c1	x	x	2.3	x	x
CC(=O)Nc1cccc(NC(=O)Nc2ccc(C)c(Cl)c2)c1	0.6	2.2	-11.1	1.4	-7.5
CCOC(=O)C1=C(C(C)=O)C(c2cccnc2)C(C#N)=C(N)O1 (stereo unspecified)	-0.3	0.0	19.8	71.8*	55.2*
CNS(=O)(=O)c1cccc2cccnc12	-0.3	-2.1	9.5	4.6	-1.7
O=C(NC(=S)Nc1ccc2oc(=O)ccc2c1)c1ccco1	0.2	-8.2	43.0*	-3.7	-10.3
NNC(=O)c1oc2nc(-c3cccs3)cc(-c3ccco3)c2c1N	x	x	-52.4	21.7*	u
SMILES	PERK inhibitor	eIF4E 4G PPI	MLLE-PAM2 inh	PABP FP inh	eIF4H inh
CC(=O)c1ccc(NC(=S)Nc2ccc(Br)c(Cl)c2)cc1	0.8	0.2	43.5*	0.1	-9.5
COc1ccc(Cn2nnnc2C(c2cc3ccc(OC)cc3[nH]c2=O)N2CCC(C)CC2)cc1 (stereo unspecified)	0.3	-9.4	11.6	12.6	8.1
CN1CCc2c(sc(/N=C/c3cccs3)c2C(N)=O)C1	0.9	-10.1	-4.9	u	u
CCOC(=O)CC(=O)CSc1nc(N)c(C#N)c(-c2ccc(Cl)cc2)c1C#N	-0.3	-27.8	-5.0	111.0*	114.3*
CCOC(=O)CSc1nc2sc3c(c2c(=O)[nH]1)CCCC3	0.7	0.6	-11.4	-9.1	-8.0
CCc1ccccc1NC(=O)CCS(=O)(=O)c1ccc(Br)cc1	x	x	2.5	7.6	32.8
Nc1ccc(N(c2ccccc2)c2ccc(N)cc2)cc1	-0.9	40.6*[fluorescence artefact?]	-5.9	1.8	6.1
Cc1ccccc1NC(=O)c1nc2nccc(C)n2n1	-0.2	-4.6	9.4	62.0	+
COC(=O)C1=C(C)N(c2ccc(OC)c(OC)c2)C(=O)/C1=C\c1cccs1	0.5	0.0	-16.5	6.3	-0.2
CC(CNc1ccccc1O)C(=O)O (stereo unspecified)	0.5	20.4	76.0*	5.0	99.6
c1ccc2c(c1)nc1n2C2(N3CCOCC3)CCCC2C1N1CCOCC1 (stereo unspecified)	x	x	8.6	45.7*	56.8*
Cn1c(O)c(C=Nc2ccc(N3CCOCC3)cc2)c(=O)n(C)c1=S	0.6	2.0	-63.5	2.6	u
O=C(N/N=C/c1cc(Br)c(Br)o1)c1ccc2c(c1)OCCO2	1.7	17.1	-52.3	53.7*	75.6*
O=C1CC(=O)N(Cc2ccco2)C(=O)N1	0.5	31.3*	-105.3	-7.7	u
COC(=O)c1[nH]c2ccc(C)cc2c1NC(=O)CCN1CCN(C2CCCCC2)CC1	-1.8	-6.0	x	-5.1	2.4
Cc1oc2ccc(O)cc2c1C(=O)c1ccc(Cl)cc1	-0.1	-1.9	-2.3	-1.3	-8.1
COC(=O)CCCC1=CC2=CC(=O)C(C)(OC(=O)c3cccs3)C(=O)C2=CN1CCc1ccccn1 (stereo unspecified)	x	-0.7	25.6	46.2*	73.2
O=C(O)c1cnc2ccc(Cl)cc2n1	x	x	0.3	x	x
COc1ccc(-c2noc(CSc3nc(N)c(-c4ccccc4)c(=O)[nH]3)n2)cc1OC	-0.4	46.1*[fluorescence artefact?]	-2.2	-2.0	-6.1
CCOC(=O)/C(C#N)=C(C)/C=C1\Sc2ccccc2N1CC	-0.3	-0.3	32.7	-9.6	u
Clc1ccc(/C=N/c2c(-c3ccco3)nc3ccccn23)cc1	2.6	10.6	39.3*	120.4*	127.5*
Cc1cccc(NC(=O)COC(=O)CCc2ccc(S(=O)(=O)N3CCOCC3)cc2)c1C	0.6	5.1	-43.7	4.1	3.9
COc1cc(Cl)c(C)cc1NC(=O)CSc1sc2c(O)cc(=O)[nH]c2c1C#N	x	x	-20.0	44.5*	70.6*
C=CCn1c(=NC(=O)C2COc3ccccc3O2)sc2cccc(OC)c21 (stereo unspecified)	1.0	2.7	-2.1	3.1	10.6
O=C(NNS(=O)(=O)c1ccc([N+](=O)[O-])cc1)c1ccccc1	x	x	-6.4	x	x
SMILES	PERK inhibitor	eIF4E 4G PPI	MLLE-PAM2 inh	PABP FP inh	eIF4H inh
O=C(Nc1cc2cc([N+](=O)[O-])ccc2oc1=O)c1cccs1	1.0	-4.3	x	56.5*	-17.7
CCc1ccc(NC(=O)C(=O)N/N=C(\C)CC(=O)Nc2ccccn2)cc1	1.1	4.6	16.1	11.5*	98.2
Cc1ccc(S(=O)(=O)NNC2=NS(=O)(=O)c3ccccc32)c(C)c1	0.1	-1.5	5.0	6.9	-1.5
CCC(C)NC(=O)C1(NC(=O)Nc2ccccc2)CCCCC1 (stereo unspecified)	0.4	-3.3	19.6	-3.6	4.5
Cc1cc(N)ccc1N1CCCC1	1.8	45.1*[fluorescence artefact?]	6.8	u	u
O=C(Cn1nnc(-c2cc(C(F)(F)F)cc(C(F)(F)F)c2)n1)NNC(=S)Nc1ccc(Cl)cc1	1.1	3.6	41.2*	2.3	14.0
C[n+]1cc(-c2ccccc2)n2c1CCCCC2	1.9	-15.2	-103.5	64.7*	6.1
